# Calls of active or inactive are those of the source. Rule as the data show it: active = fold change mostly below about -2 (no sharp cut-off); inactive = mostly above about -1.8.
# Test: TERT promoter activity modulators, primary screen, cell-based, luciferase reporter, human (AID 1259240)
# Details: A2780 TERT promoter luciferase reporter, 16 h; at 20 µM, fold versus average of vehicle-only wells
row,SMILES,fold change
1,COc1ccc2c(c1)NC(=O)C2(O)C(F)(F)F (stereo unspecified),2.17 (active)
2,COc1ccc2c(NCC3=CC=CC3)cc(C)nc2c1,-1.73 (inactive)
3,O=c1[nH]c2ncccc2c(=O)n1CCc1c[nH]c2ccccc12,-1.06 (inactive)
4,CCOC(=O)C1=C(CS(=O)(=O)c2ccccc2)NC(=O)NC1c1cccc(Br)c1 (stereo unspecified),1.6 (inactive)
5,CCOC(=O)CNC(=O)CSc1nc(C)nc2c1c(=O)n(C)c(=O)n2C,1.49 (inactive)
6,CC(NC(=O)c1cnn2c(C(F)F)cc(-c3ccccc3)nc12)c1ccccc1 (stereo unspecified),-1.39 (inactive)
7,CC(O)C(Nc1ncnc2ccccc12)C(=O)O (stereo unspecified),-1.06 (inactive)
8,CCC(=O)N1CCc2cc(S(=O)(=O)CCC(=O)NCC3COc4ccccc4O3)ccc21 (stereo unspecified),-1.32 (inactive)
9,CCOC(=O)c1nn(-c2ccc(OC)cc2)c(=O)c2c(NC(C)=O)scc12,1.14 (inactive)
10,COc1cccc(N=c2oc3c(OC)cccc3cc2S(=O)(=O)c2ccccc2)c1,-1.92 (inactive)
11,CCOc1csc2nc(C)cc(C)c12,-1.22 (inactive)
12,CCOc1cc(C2c3c(oc4ccc(F)cc4c3=O)C(=O)N2Cc2ccc(F)cc2)ccc1O (stereo unspecified),-3.2 (active)
13,CCc1nc(N)c(C#N)c(-c2ccco2)c1C,-2.16 (active)
14,O=C(Cc1ccc(NC2=NC3CS(=O)(=O)CC3S2)cc1)Nc1ccc(F)cc1 (stereo unspecified),-1.7 (inactive)
15,CC1=CC(=O)OC1Cc1ccc2ccccc2n1 (stereo unspecified),-1.06 (inactive)
16,CC1CCCCN1c1nnc(NC(=O)Cn2c(=O)oc3ccccc32)s1 (stereo unspecified),1.11 (inactive)
